Data: PubChem BioAssay (Tox21)
A number with no mark means an inactive call. Where a call stands in place of a potency, no number is given. Active and inactive are the calls of the source. Calls come from the whole dose curve; as a rule, active = well fitted curve in the direction sought with a large enough effect in the repeat runs; inconclusive = weak or mixed curves; inactive = flat fitted curve, though single readings scatter. Starred links: 1 amine or outer side, 2 acyl side, 3 side chain; linkers in the order of their positions; H or OH if unused. Positions of bridges follow the written chain, without caps; N, C: chain ends. Non-standard residues stand in square brackets, D forms with d. Residues, ends and D or L forms follow the SMILES beside them. Chains are numbered I, II in the order given. Actinocin(9to1) = Cc1c2oc3c(C)ccc(C(=O)[*:1])c3nc-2c(C(=O)[*:2])c(N)c1=O; NMeV = CN[C@H](C(=O)O)C(C)C; Sar = CNCC(=O)O

Experiment: qHTS assay to test for compound auto fluorescence at 460 nm (blue) in HEK293 cell free culture (AID 720681)
Settings: cell-free medium, autofluorescence 405/460 nm (blue); series mostly up to 91.3 µM
Text: U.S. Tox21 Program National Center for Advancing Translational Sciences [NCATS] NIH Chemical Genomics Center [NCGC] U.S. Environmental Protection Agency [EPA] National Institutes of Environmental Health Sciences [NIEHS] National Toxicology Program [NTP] U.S. Food and Drug Administration [FDA] Tox21 Assay Overview: Compound auto fluorescence often interferes with screening of the compound library against various biological targets and signaling pathways. Some of these compounds may have fluorophoric properties. Such properties may interfere with the assay outputs resulting in false positives and/or negatives. To decrease such complications and ensure the compound activities are relevant in terms of biological response, the Tox21 10K compound library was screened for auto fluorescence. From the fluorophores used as reporter signals in our screening assays, the auto fluorescence equivalencies of compounds against three fluorophores have been evaluated: Triamterene, Fluorescein and Rose Bengal sodium for blue, green and red fluorescence, respectively. The fluorescence intensities were measured using Excitation/Emission wavelengths at 405/460nm, 485/535nm and 540/590nm for blue, green and red labels, respectively. This assay includes the blue fluorescence data.
Tox21 Assay Protocol Summary: 5 uL of culture medium (DMEM containing 10% FBS) per well was dispensed into black wall/clear bottom 1536-well plates using a Multidrop Combi Dispenser (ThermoFisher Scientific, Waltham, MA). After 23 nL compound or DMSO vehicle was transferred into assay plate by a pintool work station (Kalypsys, San Diego, CA), fluorescence intensities in the assay plates were measured by an Envision (PerkinElmer, Shelton, CT) plate reader using three labels for measuring blue, green and red fluorescence at […] 460, 535 and 590nm respectively.

| SMILES | Potency | fluorescence, % of fluorescent control |
| --- | --- | --- |
| O=C(Cl)c1cccc(C(=O)Cl)c1 | inactive |  |
| Cc1occc(=O)c1OC(=O)C(C)C | inactive |  |
| CC(C)CCCCCCc1ccc(O)cc1 | inactive |  |
| c1ccc2c(c1)CCCC2C1=NCCN1 (stereo not given) | inactive |  |
| O=C(Nc1ccccc1SSc1ccccc1NC(=O)c1ccccc1)c1ccccc1 | inactive |  |
| c1cnc2cc3c(cc2n1)C1CNCC3C1 | inactive |  |
| CCCCCC(=O)O[C@]1(C(C)=O)CC[C@H]2[C@@H]3CCC4=CC(=O)CC[C@]4(C)[C@H]3CC[C@@]21C | inactive |  |
| C=C(C)C1CC=C(C)C(OC(C)=O)C1 (stereo not given) | inactive |  |
| CCc1cc(C(C)(C)C)c(O)c(C(C)(C)C)c1 | inactive |  |
| CC(=O)O[C@]1(C(C)=O)CC[C@H]2[C@@H]3C[C@H](C)C4=CC(=O)CC[C@]4(C)[C@H]3CC[C@@]21C | inactive |  |
| COc1ccc(COC(C)=O)cc1 | inactive |  |
| O=C(O)c1cn(-c2ccc(F)cc2)c2cc(N3CCNCC3)c(F)cc2c1=O | inactive |  |
| C=CC(=O)OCCCCCCOC(=O)C=C | inactive |  |
| CCN(CC)C(=S)SSC(=S)N(CC)CC | inactive |  |
| Oc1c(Cl)cc(Cl)c(Cl)c1Cc1c(O)c(Cl)cc(Cl)c1Cl | inactive |  |
| C[N+]1([O-])CCOCC1 | inactive |  |
| Cc1ccnc2c1NC(=O)c1cccnc1N2C1CC1 | inactive |  |
| CC[C@H]1CN2CCc3cc(OC)c(OC)cc3[C@@H]2C[C@@H]1C[C@H]1NCCc2cc(OC)c(OC)cc21 | inactive |  |
| CCC[C@H](N[C@@H](C)C(=O)N1[C@H](C(=O)O)C[C@@H]2CCCC[C@@H]21)C(=O)OCC | inactive |  |
| OCC(CO)N[C@H]1C[C@](O)(CO)[C@@H](O)[C@H](O)[C@H]1O | inactive |  |

| SMILES | Potency | fluorescence, % of fluorescent control |
| --- | --- | --- |
| CCCCC(CC)COC(=O)CC(C(=O)OCC(CC)CCCC)S(=O)(=O)O (stereo not given) | inactive |  |
| CCCCCCCCCCCCCCCCCl |  | -0.061% [at 18.6 µM] |
| N[C@@H]1CONC1=O | inactive |  |
| CC(C)(O)CCC(C)(C)O | inactive |  |
| CCCCN(CCO)CCCC | inactive |  |
| CC(=O)N[C@@H](CS)C(=O)O | inactive |  |
| NC(=Nc1ccccc1)Nc1ccccc1 | inactive |  |
| O=Cc1ccc(Cl)cc1 | inactive |  |
| COc1ccc(Cc2cnc(N)nc2N)cc1OC | inactive |  |
| O | inactive |  |
| Cc1c2oc3c(C)ccc(C(=O)N[C@@H]4C(=O)N[C@H](C(C)C)C(=O)N5CCC[C@H]5C(=O)N(C)CC(=O)N(C)[C@@H](C(C)C)C(=O)O[C@@H]4C)c3nc-2c(C(=O)N[C@@H]2C(=O)N[C@H](C(C)C)C(=O)N3CCC[C@H]3C(=O)N(C)CC(=O)N(C)[C@@H](C(C)C)C(=O)O[C@@H]2C)c(N)c1=O (I: T[dV]P[Sar][NMeV] / II: T[dV]P[Sar][NMeV]; ester I:1-I:C, II:1-II:C; linker I:N-II:N via Actinocin(9to1)) | inactive |  |
| COc1nc(C)nc(Cl)c1NC1=NCCN1 |  | 0.165% [at 18.6 µM] |
| CC(C)(c1ccccc1)c1ccc(Nc2ccc(C(C)(C)c3ccccc3)cc2)cc1 | inactive |  |
| CCOc1ccc2c(c1)C(C)=CC(C)(C)N2 | inactive |  |
| Cc1ccc(S(=O)(=O)Oc2ccc(N=Nc3ccc(-c4ccc(N=Nc5c(O)ccc6cc(S(=O)(=O)O)cc(S(=O)(=O)O)c56)c(C)c4)cc3C)cc2)cc1 | inactive |  |
| O=C1NCC2(CCN(CCc3ccccc3)CC2)O1 | inactive |  |
| NNCCc1ccccc1 | inactive |  |
| Cc1cc(Cc2cc(C)cc(C(C)(C)C)c2O)c(O)c(C(C)(C)C)c1 | inactive |  |
| c1ccc2n[nH]nc2c1 | inactive |  |
| COc1cc(C(=S)N2CCOCC2)ccc1O | inactive |  |
